From PubChem BioAssay (NCI)
About 83,000 compounds went through this panel and 20% of them were active in at least one assay; those are over-represented in the sample as a whole.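 96-well plates, one dose, 48 hours. Percent growth reported; active if below 10.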 Calls of active or inactive are those of the source.

Columns and labels:
Assay in all cases: NCI-60 one-dose screen, 48 h (100 = growth as untreated, 0 = no growth, -100 = all killed)
Conditions in all cases: 10 µM unless noted
T-47D breast = test system: T-47D breast
BT-549 breast = test system: BT-549 breast
MDA-MB-435 melanoma = test system: MDA-MB-435 melanoma
SW-620 colon = test system: SW-620 colon
MCF7 breast = test system: MCF7 breast
HCT-116 colon = test system: HCT-116 colon
HCC-2998 colon = test system: HCC-2998 colon
KM12 colon = test system: KM12 colon

Measured: growth

Brc1cccc(-c2cc(-c3ccc4c(c3)OC=CO4)[nH]n2)c1
active: MDA-MB-435 melanoma -25.2%
inactive: T-47D breast 44.3% | BT-549 breast 63.8% | SW-620 colon 31.5% | MCF7 breast 10.1% | HCT-116 colon 23.3% | HCC-2998 colon 59.8% | KM12 colon 38.1%

CC(C)(C)OC(=O)Nc1ccc(-c2cccc(Oc3ccc4nnc(Cl)n4n3)c2)cc1
inactive: T-47D breast 59.3% | BT-549 breast 58.8% | MDA-MB-435 melanoma 83.7% | SW-620 colon 97.3% | MCF7 breast 74.8% | HCT-116 colon 43.9% | HCC-2998 colon 109% | KM12 colon 88.2%

O=C(CN1CCN(c2cc(=O)[nH]c3ccc(F)cc23)CC1)N(c1ccccc1)c1ccccc1
inactive: T-47D breast 97.4% | BT-549 breast 104% | MDA-MB-435 melanoma 102% | SW-620 colon 104% | MCF7 breast 96.7% | HCT-116 colon 98% | HCC-2998 colon 106% | KM12 colon 107%

CNC(=O)c1cc(N2CCc3cc(NC(=O)Nc4ccc(N5CCN(C)CC5)c(C(F)(F)F)c4)ccc32)ccn1
active: SW-620 colon 3.68% | MCF7 breast -2.1% | HCT-116 colon -47.2%
inactive: T-47D breast 81.4% | BT-549 breast 84.9% | MDA-MB-435 melanoma 82.3% | HCC-2998 colon 84.9% | KM12 colon 29.5%

COc1ccc(CC(C)=C(c2ccc(OCCN3CCCC3)cc2)c2ccc(OCCN3CCCC3)cc2)cc1
active: T-47D breast -49.9% | BT-549 breast -69.5% | MDA-MB-435 melanoma -76.4% | SW-620 colon -53% | MCF7 breast -80% | HCT-116 colon -17.6% | HCC-2998 colon -80.3% | KM12 colon -95.3%

N#Cc1c(-c2cccs2)cc(-c2cnccn2)nc1SCC(=O)N/N=C/c1ccccc1
inactive: T-47D breast 25.6% | BT-549 breast 14.8% | MDA-MB-435 melanoma 23.6% | MCF7 breast 19.4% | HCC-2998 colon 71% | KM12 colon 33.2%
active: SW-620 colon 8.83% | HCT-116 colon -23.6%

O=C(CSc1nnc(-c2ccc(Cl)cc2)n1-c1ccccc1)Nc1ccccc1Cl
inactive: T-47D breast 45.7% | BT-549 breast 53.8% | MDA-MB-435 melanoma 80.9% | SW-620 colon 51.6% | MCF7 breast 66.4% | HCT-116 colon 12.1% | HCC-2998 colon 88.3% | KM12 colon 80%

COc1ccc(C2CC(c3cccc(OCCCCOc4cccc(C5=NN(C(C)=O)C(c6ccc(OC)cc6)C5)c4)c3)=NN2C(C)=O)cc1 (stereo not given)
inactive: T-47D breast 40.1% | BT-549 breast 69.8% | MDA-MB-435 melanoma 60.3% | SW-620 colon 87.1% | MCF7 breast 39.9% | HCT-116 colon 47.3% | HCC-2998 colon 83.1% | KM12 colon 70.5%

O=S(=O)(Oc1ccc(-c2cn3ccoc3n2)cc1)C1CCCCC1
inactive: T-47D breast 95.7% | BT-549 breast 125% | MDA-MB-435 melanoma 98.6% | SW-620 colon 103% | MCF7 breast 87% | HCT-116 colon 89.3% | HCC-2998 colon 113% | KM12 colon 103%

CCCCCN1C(=O)/C(=c2\sc3n(c2=O)C2C(NN=3)N(CC)C(=O)N2CC)c2cccc(C)c21 (stereo not given)
inactive: T-47D breast 44% | BT-549 breast 68% | SW-620 colon 43.5% | MCF7 breast 18.2% | HCT-116 colon 32.3% | HCC-2998 colon 86% | KM12 colon 26.6%
active: MDA-MB-435 melanoma -13.6%

C#CCN(C)CCCOc1ccc(NC(=O)CCCCCCC(=O)NO)cc1Cl
active: T-47D breast -2.41% | MDA-MB-435 melanoma -0.594% | HCT-116 colon 2.96%
inactive: BT-549 breast 44.9% | SW-620 colon 11.7% | MCF7 breast 13.4% | HCC-2998 colon 12.9% | KM12 colon 24.8%

O=S(=O)(NCCCNc1nccc(-c2[nH]c(-c3ccccc3)nc2-c2ccc(F)c(O)c2)n1)c1cccc2ccccc12
inactive: T-47D breast 51.3% | BT-549 breast 69.2% | MDA-MB-435 melanoma 36.9% | SW-620 colon 68.9% | MCF7 breast 44.9% | HCT-116 colon 34.6% | HCC-2998 colon 99% | KM12 colon 55.7%

CN(C)c1cccc2c(S(=O)(=O)Nc3cccc(-c4csc(NC(=O)CCCCCN5CCN(CCO)CC5)n4)c3)cccc12
inactive: T-47D breast 82.7% | BT-549 breast 87.5% | MDA-MB-435 melanoma 65.6% | SW-620 colon 98.4% | MCF7 breast 35.8% | HCT-116 colon 36.2% | HCC-2998 colon 90.3% | KM12 colon 88.6%

Cc1ccc2c(n1)C(=O)C(Cl)=C(Nc1ccc(C#N)cc1)C2=O
inactive: BT-549 breast 120% | MDA-MB-435 melanoma 99.5% | MCF7 breast 18.7% | HCT-116 colon 67.9% | HCC-2998 colon 108% | KM12 colon 102%
active: T-47D breast 7.98% | SW-620 colon -23.1%

CSc1ccc(C(=NNS(=O)(=O)c2ccc(C)cc2)c2ccc(Cl)cc2)cc1
inactive: T-47D breast 89.7% | BT-549 breast 118% | MDA-MB-435 melanoma 106% | SW-620 colon 102% | MCF7 breast 88.2% | HCT-116 colon 98.2% | HCC-2998 colon 103% | KM12 colon 97.1%
